The experiment relates to Vero E6 infected with SARS-CoV-2. As to the kind of experiment: morphology score (similarity to uninfected cells); higher = more like uninfected cells. The conditions noted are these: 24 h.
Regarding `CC(=O)OCC1=C(C(=O)O)N2C(=O)[C@@H](N)[C@H]2SC1` [7-aminocephalosporanic-acid] (10 µM), the morphology score is -0.0363. The value for `O=C(NCCO)c1cc(C(=O)NCCO)cc(C(=O)NCCO)c1` (10 µM) was 0.0411; that for `Cc1ccc(S(=O)(=O)Cc2nc(-c3ccc(C(=O)NCc4cccnc4)cc3)oc2C)cc1` (0.833333 µM) was -0.146; that for `O=C1c2ccccc2CCC1CNCCc1ccc(O)cc1` (configuration not stated) (10 µM) was 0.0149. For the compound `O=C1NC(=O)C(c2cnc3ccccn23)=C1c1cn2c3c(cc(F)cc13)CN(C(=O)N1CCCCC1)CC2` (10 µM), the morphology score was -0.436.

In turn, `COc1ccc2c(NC(=O)Nc3cccc(C(F)(F)F)n3)ccnc2c1` (10 µM) came in with a morphology score of -0.049. Take `C[C@@H]1C[C@H]2[C@@H]3CCC4=CC(=O)C=C[C@]4(C)[C@@]3(Cl)[C@@H](O)C[C@]2(C)[C@@]1(OC(=O)c1ccco1)C(=O)CCl` (10 µM): the morphology score was 0.481.

`COC(=O)C1=C(C#N)NC(C)=C(C(=O)OC(C)C)C1c1cccc([N+](=O)[O-])c1` (configuration not stated) [nilvadipine] (10 µM) displayed a morphology score of -0.0761. The same measure for `O=C(O)Cn1c(C(=O)Nc2nc(-c3ccccc3Cl)cs2)cc2ccccc21` (10 µM): 0.162; for `CCc1cccc(CC)c1NC(=O)N1Cc2[nH]nc(NC(=O)c3ccc(N4CCN(C)CC4)cc3)c2C1` (10 µM): 0.108; for `CCCCC(=O)O[C@]1(C(=O)CO)CC[C@H]2[C@@H]3CCC4=CC(=O)CC[C@]4(C)[C@H]3[C@@H](O)C[C@@]21C` [hydrocortisone-valerate] (10 µM): 0.0807. Compound `C[C@@H]1C(=O)O[C@H]2C[C@@]34[C@H]5C[C@@H](C(C)(C)C)[C@]36[C@@H](OC(=O)[C@@H]6O)O[C@@]4(C(=O)O5)[C@]21O` [Ginkgolide A] (10 µM) yielded a morphology score of -0.0141.

The record behind these values is the supplement of paper PMC13380429.
